Results on 2 compounds are retold here after ChEMBL document CHEMBL1961873, “Compounds: GSK PKIS; Assays: Nanosyn kinase panel” (2012).

The structures appear in SMILES notation.

Assay [1] has as its target Protein kinase C gamma type (Homo sapiens) (UniProt P05129). To be noted: at 1 µM.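 Further: each value is an averaged percent inhibition of the enzyme.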
Assay [2] deals with T1, Protein kinase C iota type (Homo sapiens) (UniProt P41743).
T1 sequence (whole entry): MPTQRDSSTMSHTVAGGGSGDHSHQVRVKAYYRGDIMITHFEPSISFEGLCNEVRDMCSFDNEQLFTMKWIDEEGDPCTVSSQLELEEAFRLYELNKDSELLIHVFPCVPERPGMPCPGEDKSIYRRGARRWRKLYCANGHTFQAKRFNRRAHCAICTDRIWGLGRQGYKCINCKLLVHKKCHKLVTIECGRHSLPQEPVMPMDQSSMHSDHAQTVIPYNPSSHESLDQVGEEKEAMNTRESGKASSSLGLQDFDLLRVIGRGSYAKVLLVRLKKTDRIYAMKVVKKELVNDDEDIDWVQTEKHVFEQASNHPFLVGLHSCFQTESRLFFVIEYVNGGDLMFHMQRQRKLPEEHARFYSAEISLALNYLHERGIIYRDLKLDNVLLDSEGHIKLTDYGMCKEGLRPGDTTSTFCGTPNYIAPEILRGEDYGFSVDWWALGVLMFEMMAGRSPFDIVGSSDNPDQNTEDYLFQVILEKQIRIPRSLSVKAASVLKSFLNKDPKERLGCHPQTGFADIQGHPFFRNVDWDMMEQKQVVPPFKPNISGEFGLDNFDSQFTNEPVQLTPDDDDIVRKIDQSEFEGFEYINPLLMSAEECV
Particulars: at 0.1 µM.

For assay [3], the target named is T1, Protein kinase C iota type (Homo sapiens). To be noted: at 1 µM.
The target of assay [4] is Protein kinase C theta type (Homo sapiens) (UniProt Q04759). To be noted: at 0.1 µM.
For assay [5] the target is unchanged. Particulars: at 1 µM.
Assay [6] deals with Protein kinase C beta type (Homo sapiens) (UniProt P05771). Particulars: at 0.1 µM.
Assay [7] has the same target. Particulars: at 1 µM.
The target in assay [8] is T2, Serine/threonine-protein kinase D1 (Homo sapiens) (UniProt Q15139).
T2 sequence (whole entry): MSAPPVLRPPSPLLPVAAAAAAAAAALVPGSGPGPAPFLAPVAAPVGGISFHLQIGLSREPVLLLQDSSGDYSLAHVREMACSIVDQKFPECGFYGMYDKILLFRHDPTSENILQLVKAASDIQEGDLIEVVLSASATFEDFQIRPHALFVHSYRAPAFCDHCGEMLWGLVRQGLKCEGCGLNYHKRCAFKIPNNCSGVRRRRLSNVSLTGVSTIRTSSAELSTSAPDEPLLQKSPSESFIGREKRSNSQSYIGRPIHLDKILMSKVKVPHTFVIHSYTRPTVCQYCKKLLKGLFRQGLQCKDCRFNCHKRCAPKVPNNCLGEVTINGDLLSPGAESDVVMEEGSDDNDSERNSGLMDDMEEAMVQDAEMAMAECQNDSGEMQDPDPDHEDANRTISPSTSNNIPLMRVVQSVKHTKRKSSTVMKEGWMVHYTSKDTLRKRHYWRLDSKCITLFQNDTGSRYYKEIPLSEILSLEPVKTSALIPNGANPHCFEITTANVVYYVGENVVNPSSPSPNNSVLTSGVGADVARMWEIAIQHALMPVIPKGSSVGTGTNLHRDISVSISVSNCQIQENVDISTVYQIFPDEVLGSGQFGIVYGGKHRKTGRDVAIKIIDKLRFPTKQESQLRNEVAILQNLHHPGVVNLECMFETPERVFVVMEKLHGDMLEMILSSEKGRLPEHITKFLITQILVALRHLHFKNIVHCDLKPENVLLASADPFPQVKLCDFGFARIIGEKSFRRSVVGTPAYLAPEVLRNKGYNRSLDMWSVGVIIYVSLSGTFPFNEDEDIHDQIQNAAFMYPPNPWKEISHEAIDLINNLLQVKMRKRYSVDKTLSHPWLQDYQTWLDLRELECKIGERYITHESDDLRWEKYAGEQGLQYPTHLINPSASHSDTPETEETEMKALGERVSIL
To be noted: at 0.1 µM.

Assay [9] addresses T2, Serine/threonine-protein kinase D1 (Homo sapiens). Particulars: at 1 µM.
The target of assay [10] is T3, Serine/threonine-protein kinase D2 (Homo sapiens) (UniProt Q9BZL6).
T3 sequence (whole entry): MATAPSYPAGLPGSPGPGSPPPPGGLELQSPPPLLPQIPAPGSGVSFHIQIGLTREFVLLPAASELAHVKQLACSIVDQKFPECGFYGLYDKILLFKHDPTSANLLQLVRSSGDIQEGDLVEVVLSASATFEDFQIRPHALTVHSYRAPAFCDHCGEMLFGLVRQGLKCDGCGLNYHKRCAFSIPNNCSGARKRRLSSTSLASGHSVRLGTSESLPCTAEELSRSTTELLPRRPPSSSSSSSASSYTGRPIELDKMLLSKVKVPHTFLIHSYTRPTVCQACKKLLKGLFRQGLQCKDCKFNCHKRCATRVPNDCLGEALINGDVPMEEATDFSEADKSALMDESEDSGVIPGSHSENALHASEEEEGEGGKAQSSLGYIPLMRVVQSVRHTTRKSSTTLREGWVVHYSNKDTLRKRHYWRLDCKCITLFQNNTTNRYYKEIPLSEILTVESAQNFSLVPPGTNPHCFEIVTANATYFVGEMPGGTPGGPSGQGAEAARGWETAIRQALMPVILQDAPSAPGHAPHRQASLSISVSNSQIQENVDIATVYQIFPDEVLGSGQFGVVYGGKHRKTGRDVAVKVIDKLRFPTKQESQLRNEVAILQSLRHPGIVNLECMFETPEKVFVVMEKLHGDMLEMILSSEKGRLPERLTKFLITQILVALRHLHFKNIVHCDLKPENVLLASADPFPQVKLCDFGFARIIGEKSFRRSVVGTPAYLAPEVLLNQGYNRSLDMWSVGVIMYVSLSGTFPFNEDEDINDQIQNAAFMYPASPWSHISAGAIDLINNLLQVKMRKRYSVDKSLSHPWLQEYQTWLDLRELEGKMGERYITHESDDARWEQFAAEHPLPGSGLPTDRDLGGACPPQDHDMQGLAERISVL
Particulars: at 0.1 µM.

The target of assay [11] is T3, Serine/threonine-protein kinase D2 (Homo sapiens). Particulars: at 1 µM.
Assay [12] deals with T4, Serine/threonine-protein kinase D3 (Homo sapiens) (UniProt O94806).
T4 sequence (whole entry): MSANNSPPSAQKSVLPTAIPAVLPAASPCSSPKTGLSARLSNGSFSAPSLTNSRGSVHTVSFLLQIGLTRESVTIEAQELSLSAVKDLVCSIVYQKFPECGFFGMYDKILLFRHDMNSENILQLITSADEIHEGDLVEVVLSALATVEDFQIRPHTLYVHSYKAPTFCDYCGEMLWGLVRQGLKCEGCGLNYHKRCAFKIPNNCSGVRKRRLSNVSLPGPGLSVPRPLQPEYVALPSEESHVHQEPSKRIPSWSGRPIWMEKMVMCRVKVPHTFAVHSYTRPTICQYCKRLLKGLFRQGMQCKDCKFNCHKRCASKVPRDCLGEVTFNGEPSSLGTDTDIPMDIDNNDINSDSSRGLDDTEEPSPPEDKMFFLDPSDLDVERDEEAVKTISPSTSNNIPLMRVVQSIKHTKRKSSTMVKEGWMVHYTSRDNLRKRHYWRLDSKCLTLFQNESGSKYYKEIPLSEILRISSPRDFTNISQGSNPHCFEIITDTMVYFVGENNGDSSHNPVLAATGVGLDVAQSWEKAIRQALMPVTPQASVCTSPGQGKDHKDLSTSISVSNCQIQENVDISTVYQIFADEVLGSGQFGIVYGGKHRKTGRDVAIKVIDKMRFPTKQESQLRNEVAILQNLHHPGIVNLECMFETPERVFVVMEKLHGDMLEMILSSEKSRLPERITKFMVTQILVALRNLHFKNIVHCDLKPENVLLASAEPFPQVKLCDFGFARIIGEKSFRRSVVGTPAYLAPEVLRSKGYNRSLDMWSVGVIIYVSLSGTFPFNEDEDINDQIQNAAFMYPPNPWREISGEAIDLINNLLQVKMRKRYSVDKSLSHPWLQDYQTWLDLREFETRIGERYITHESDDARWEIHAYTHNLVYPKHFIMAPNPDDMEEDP
To be noted: at 0.1 µM.

The target in assay [13] is T4, Serine/threonine-protein kinase D3 (Homo sapiens). Particulars: at 1 µM.
Assay [14] concerns the target T5, cGMP-dependent protein kinase 1 (Homo sapiens) (UniProt Q13976).
T5 sequence (whole entry): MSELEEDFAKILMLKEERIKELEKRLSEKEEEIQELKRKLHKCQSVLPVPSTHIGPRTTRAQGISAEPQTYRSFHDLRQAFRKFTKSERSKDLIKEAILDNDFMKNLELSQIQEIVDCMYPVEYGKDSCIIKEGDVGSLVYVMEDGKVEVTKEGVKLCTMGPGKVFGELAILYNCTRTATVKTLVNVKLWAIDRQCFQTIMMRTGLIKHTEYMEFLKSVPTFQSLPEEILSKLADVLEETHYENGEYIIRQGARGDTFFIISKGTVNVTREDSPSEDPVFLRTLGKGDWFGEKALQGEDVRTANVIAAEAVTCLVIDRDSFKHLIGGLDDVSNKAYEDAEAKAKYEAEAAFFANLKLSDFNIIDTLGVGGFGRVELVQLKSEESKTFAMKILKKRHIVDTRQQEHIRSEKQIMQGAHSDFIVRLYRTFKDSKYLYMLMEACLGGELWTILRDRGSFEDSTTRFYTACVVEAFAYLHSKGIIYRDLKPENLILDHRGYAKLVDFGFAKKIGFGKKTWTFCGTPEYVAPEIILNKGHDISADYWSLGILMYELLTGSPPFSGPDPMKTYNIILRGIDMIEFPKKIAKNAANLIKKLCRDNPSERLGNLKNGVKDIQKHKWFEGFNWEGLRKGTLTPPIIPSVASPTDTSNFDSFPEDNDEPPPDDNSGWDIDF
To be noted: at 0.1 µM.

Assay [15] has as its target T5, cGMP-dependent protein kinase 1 (Homo sapiens). Particulars: at 1 µM.
Assay [16] deals with T6, cGMP-dependent protein kinase 2 (Homo sapiens) (UniProt Q13237).
T6 sequence (whole entry): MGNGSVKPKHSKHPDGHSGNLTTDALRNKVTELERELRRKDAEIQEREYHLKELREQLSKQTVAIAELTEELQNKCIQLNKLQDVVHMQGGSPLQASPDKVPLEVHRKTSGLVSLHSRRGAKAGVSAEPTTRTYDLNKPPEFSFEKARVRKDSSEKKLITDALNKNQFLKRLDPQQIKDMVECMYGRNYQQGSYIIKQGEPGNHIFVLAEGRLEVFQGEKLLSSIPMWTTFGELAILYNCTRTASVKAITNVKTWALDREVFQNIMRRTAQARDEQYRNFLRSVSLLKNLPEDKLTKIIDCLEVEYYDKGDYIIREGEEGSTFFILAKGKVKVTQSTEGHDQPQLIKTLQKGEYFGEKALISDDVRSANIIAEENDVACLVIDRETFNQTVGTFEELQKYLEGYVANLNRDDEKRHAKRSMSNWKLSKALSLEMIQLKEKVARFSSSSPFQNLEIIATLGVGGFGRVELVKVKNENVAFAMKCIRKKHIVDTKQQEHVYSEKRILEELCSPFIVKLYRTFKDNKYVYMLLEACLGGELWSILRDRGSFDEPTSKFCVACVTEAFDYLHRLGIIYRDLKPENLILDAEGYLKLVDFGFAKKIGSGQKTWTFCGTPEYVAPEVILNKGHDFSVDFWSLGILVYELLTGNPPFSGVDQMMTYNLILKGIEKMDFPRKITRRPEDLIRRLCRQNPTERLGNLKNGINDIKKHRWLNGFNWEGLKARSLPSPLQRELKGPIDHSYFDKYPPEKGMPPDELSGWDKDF
To be noted: at 0.1 µM.

Assay [17] has as its target T6, cGMP-dependent protein kinase 2 (Homo sapiens). Particulars: at 1 µM.
Assay [18] has as its target T7, cAMP-dependent protein kinase catalytic subunit PRKX (Homo sapiens) (UniProt P51817).
T7 sequence (whole entry): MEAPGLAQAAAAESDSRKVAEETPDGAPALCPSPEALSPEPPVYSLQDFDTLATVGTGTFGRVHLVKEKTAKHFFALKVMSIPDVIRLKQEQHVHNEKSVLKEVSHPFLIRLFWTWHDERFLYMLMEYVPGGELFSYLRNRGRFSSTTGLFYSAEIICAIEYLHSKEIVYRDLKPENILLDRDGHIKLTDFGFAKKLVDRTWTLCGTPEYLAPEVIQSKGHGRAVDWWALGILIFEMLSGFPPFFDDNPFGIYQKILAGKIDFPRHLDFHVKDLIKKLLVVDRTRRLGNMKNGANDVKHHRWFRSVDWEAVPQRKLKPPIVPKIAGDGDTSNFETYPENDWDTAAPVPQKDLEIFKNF
Particulars: at 0.1 µM.

The target of assay [19] is T7, cAMP-dependent protein kinase catalytic subunit PRKX (Homo sapiens). To be noted: at 1 µM.
Assay [20] deals with Rho-associated protein kinase 1 (Homo sapiens) (UniProt Q13464). Particulars: at 0.1 µM.
Sequence of Rho-associated protein kinase 1 (Homo sapiens) (Q13464 2-1354 limits assumed): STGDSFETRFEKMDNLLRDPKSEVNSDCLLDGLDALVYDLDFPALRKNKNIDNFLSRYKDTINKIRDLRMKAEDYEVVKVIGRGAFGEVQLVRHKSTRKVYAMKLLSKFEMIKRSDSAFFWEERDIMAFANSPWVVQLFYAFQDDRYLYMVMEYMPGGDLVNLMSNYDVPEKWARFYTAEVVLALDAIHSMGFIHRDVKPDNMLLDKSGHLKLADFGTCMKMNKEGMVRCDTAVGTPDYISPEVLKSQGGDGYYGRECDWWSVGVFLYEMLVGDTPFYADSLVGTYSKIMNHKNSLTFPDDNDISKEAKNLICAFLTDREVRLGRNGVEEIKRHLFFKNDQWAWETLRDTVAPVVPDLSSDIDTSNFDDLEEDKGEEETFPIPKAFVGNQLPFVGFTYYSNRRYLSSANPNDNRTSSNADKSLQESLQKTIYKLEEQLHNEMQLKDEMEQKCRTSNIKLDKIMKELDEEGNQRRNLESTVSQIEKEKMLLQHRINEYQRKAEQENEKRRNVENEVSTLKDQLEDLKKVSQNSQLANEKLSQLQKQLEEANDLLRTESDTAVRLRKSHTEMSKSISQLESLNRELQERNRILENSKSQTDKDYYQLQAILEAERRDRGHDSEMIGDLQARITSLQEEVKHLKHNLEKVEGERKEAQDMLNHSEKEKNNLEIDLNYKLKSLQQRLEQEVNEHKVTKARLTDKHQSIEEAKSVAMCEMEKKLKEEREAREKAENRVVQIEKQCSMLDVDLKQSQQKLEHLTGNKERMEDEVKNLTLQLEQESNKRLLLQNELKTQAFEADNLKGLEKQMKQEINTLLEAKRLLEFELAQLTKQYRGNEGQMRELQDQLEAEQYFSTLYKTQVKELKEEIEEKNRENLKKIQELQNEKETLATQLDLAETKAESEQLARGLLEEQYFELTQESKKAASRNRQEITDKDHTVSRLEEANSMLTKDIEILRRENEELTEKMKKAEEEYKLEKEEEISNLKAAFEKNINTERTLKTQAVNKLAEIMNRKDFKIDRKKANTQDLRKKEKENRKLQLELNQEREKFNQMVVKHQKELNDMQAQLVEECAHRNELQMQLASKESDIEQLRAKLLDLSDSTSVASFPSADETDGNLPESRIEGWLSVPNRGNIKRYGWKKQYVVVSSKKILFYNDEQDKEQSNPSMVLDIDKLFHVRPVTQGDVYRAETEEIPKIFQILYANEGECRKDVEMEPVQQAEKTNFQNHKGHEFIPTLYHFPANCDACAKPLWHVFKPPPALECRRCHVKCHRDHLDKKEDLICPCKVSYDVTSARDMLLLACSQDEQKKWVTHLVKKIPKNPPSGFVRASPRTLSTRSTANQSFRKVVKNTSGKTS

Sequence of Protein kinase C beta type (Homo sapiens) (P05771 2-671 limits assumed): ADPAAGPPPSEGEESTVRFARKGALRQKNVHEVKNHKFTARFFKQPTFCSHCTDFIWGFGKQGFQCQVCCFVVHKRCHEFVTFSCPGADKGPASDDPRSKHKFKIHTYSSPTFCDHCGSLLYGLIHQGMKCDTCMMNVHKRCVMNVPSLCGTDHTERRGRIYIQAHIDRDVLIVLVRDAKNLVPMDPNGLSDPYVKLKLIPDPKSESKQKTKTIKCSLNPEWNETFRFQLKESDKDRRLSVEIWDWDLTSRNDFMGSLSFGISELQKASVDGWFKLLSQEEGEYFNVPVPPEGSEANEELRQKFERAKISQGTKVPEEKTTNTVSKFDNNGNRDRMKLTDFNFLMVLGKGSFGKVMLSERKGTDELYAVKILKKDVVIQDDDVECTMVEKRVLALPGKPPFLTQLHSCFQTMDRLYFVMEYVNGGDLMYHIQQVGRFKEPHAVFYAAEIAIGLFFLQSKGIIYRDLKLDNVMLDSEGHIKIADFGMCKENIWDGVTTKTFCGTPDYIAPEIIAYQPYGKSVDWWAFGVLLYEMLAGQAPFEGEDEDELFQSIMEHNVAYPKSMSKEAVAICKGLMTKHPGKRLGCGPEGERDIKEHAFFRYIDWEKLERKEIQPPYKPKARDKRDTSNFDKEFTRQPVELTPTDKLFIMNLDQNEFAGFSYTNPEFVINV
Sequence of Protein kinase C theta type (Homo sapiens) (Q04759 whole entry, looked up): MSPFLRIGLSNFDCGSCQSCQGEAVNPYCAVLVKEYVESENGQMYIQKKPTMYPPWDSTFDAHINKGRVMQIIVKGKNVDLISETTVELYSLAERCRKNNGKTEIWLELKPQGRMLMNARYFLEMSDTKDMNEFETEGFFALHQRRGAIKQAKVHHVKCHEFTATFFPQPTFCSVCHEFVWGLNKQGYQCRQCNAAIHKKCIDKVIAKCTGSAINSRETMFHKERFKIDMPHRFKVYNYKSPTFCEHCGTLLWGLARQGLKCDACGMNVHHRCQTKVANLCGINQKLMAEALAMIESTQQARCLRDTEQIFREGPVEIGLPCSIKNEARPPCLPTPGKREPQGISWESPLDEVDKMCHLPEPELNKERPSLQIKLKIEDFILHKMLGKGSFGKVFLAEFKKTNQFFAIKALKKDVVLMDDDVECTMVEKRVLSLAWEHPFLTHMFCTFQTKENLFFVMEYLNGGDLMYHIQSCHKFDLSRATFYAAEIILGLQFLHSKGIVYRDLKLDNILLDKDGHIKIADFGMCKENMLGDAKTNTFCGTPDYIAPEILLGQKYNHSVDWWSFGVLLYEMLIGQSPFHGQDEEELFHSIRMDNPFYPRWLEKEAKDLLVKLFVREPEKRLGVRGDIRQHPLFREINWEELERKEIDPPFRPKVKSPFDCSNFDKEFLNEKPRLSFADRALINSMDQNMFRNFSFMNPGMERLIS

For orientation: inhibition means the relative decrease from the control value, in per cent. Regarding `N#Cc1c(NC(=O)c2ccc(F)cc2)sc2c1CCCC2`, the inhibition was 0.62% in assay [1]; -0.52% in assay [2]; -1.26% in assay [3]; 0.53% in assay [4]; -0.01% in assay [5]; 1.04% in assay [6]. Also, the inhibition turned out to be 0.69% in assay [7]; 1.57% in [8]; 2.87% in [9]; 3.3% in [10]; 2.16% in [11]; 1.7% in assay [12]. Further, the inhibition in assay [13] is 1.92%; in [14], 0.21%; in assay [15], 1.54%; in assay [16], -0.45%; in [17], 3.35%; in assay [18] it was 0.52%. The inhibition in assay [19] is 1.79%; in [20] it was 0.43%.

In the case of `CCn1cc(-c2ccnc3[nH]ccc23)c(-c2cccc(NC(=O)Nc3ccc(OCc4ccccc4)cc3)c2)n1`, the inhibition in assay [1] is 2.68%; in [2] it was -0.3%; in assay [3], 0.28%; in assay [4], 0.93%; in assay [5], 1.88%; in [6], 0.47%. Also, the inhibition in [7] amounted to 1.93%; in [8] it was 2.3%; in [9] it was 5.37%; in assay [10], 18.8%; in [11] it was 2.85%; in [12] it was 1.53%. Also, the inhibition in [13] is 4.36%; in assay [14], 2.12%; in assay [15], 1.15%; in [16] it was 2.48%; in assay [17] it was 1.43%; in assay [18] it was 4.18%. Besides, the inhibition in assay [19] was 4.31%; in assay [20], -1.8%.
